Key:
[1] = molecular target: T1, Serine/threonine-protein kinase Nek9 (Homo sapiens) (UniProt Q8TD19); conditions: at 1 µM;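 further: each value is a mean percent inhibition of NEK9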
T1 sequence (whole entry): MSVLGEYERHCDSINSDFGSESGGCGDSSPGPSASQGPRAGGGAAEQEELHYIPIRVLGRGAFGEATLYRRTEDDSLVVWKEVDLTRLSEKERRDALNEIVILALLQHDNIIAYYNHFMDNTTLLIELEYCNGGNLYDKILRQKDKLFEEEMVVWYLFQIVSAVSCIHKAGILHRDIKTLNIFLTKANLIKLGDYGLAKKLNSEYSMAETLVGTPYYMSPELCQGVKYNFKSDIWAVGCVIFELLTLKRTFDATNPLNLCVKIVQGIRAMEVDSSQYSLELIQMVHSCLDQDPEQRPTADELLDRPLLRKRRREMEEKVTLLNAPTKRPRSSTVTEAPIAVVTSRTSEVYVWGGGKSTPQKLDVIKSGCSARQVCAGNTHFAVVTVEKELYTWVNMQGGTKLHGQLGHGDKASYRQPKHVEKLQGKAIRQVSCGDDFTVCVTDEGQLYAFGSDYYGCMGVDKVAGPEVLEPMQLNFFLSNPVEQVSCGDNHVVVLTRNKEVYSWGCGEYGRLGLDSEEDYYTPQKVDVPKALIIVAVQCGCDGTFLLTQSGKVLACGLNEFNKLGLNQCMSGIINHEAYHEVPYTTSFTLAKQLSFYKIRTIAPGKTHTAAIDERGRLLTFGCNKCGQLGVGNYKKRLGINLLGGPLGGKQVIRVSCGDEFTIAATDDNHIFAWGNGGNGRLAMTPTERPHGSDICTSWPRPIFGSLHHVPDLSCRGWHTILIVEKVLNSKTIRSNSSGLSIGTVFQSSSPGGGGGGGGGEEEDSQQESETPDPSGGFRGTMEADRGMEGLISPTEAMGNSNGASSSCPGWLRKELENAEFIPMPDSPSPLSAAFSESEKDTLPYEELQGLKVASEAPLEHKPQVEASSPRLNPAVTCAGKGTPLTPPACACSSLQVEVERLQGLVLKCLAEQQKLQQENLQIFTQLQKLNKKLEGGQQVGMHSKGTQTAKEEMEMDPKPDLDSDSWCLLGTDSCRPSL

[2] = molecular target: Serine/threonine-protein kinase PLK1 (Homo sapiens) (UniProt P53350); conditions: at 0.1 µM
[3] = molecular target: Serine/threonine-protein kinase PLK1 (Homo sapiens) (UniProt P53350); conditions: at 1 µM
[4] = molecular target: T2, Dual specificity protein kinase TTK (Homo sapiens) (UniProt P33981); conditions: at 0.1 µM
T2 sequence (whole entry): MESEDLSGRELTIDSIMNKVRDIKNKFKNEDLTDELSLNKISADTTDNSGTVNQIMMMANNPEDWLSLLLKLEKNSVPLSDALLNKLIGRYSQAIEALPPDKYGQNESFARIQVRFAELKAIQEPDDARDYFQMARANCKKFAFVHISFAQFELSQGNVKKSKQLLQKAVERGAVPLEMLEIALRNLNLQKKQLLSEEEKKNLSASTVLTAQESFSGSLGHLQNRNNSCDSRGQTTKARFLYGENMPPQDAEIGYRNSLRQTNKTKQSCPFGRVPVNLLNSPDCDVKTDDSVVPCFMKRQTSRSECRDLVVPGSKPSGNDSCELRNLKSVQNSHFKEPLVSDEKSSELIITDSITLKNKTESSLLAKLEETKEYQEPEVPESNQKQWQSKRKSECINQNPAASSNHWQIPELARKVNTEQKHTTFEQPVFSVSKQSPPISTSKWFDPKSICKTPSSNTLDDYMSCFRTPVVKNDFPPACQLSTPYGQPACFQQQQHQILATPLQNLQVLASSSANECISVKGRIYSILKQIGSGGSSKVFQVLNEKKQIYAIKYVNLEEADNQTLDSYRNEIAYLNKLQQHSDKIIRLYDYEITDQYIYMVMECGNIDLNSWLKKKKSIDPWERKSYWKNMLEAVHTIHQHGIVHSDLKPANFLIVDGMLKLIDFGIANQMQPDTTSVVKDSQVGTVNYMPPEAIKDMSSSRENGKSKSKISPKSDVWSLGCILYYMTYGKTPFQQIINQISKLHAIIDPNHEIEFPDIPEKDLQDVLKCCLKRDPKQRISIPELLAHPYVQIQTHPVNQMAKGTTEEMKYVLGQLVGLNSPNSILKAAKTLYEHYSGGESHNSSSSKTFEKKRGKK

[5] = system: T3, Receptor-type tyrosine-protein kinase FLT3 (Homo sapiens), P36888 [D835Y]; conditions: at 1 µM
T3 sequence (whole entry): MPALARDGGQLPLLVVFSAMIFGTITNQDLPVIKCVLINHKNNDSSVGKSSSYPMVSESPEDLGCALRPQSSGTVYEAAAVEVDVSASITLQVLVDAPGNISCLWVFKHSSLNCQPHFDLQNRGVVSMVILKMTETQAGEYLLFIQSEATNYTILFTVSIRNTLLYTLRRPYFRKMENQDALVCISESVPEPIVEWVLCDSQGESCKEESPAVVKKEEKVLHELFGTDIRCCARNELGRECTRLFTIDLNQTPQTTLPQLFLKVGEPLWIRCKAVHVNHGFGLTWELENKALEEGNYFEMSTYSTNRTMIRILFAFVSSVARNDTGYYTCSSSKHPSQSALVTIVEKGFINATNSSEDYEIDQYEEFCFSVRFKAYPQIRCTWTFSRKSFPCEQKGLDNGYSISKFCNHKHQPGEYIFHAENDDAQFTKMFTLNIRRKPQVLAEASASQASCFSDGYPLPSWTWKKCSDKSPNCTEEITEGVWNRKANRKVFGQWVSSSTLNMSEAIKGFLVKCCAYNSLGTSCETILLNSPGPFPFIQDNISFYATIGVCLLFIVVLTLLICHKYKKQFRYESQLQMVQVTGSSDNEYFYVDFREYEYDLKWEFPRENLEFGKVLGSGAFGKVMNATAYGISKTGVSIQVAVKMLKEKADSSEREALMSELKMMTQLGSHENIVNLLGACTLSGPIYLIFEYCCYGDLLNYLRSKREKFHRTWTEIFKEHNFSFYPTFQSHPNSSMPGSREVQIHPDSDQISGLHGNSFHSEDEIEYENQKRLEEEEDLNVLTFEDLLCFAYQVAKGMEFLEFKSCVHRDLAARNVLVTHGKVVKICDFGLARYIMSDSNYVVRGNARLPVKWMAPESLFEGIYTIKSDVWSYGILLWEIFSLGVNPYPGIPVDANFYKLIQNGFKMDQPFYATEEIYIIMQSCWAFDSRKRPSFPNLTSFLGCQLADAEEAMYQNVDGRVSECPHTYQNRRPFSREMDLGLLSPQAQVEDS

[6] = molecular target: Vascular endothelial growth factor receptor 3 (Homo sapiens) (UniProt P35916); conditions: at 0.1 µM
[7] = molecular target: Vascular endothelial growth factor receptor 3 (Homo sapiens) (UniProt P35916); conditions: at 1 µM
[8] = molecular target: Macrophage colony-stimulating factor 1 receptor (Homo sapiens) (UniProt P07333); conditions: at 0.1 µM
[9] = molecular target: Macrophage colony-stimulating factor 1 receptor (Homo sapiens) (UniProt P07333); conditions: at 1 µM
[10] = molecular target: Tyrosine-protein kinase Fyn (Homo sapiens) (UniProt P06241); conditions: at 0.1 µM
Chain of Tyrosine-protein kinase Fyn (Homo sapiens) (P06241 2-537 limits assumed): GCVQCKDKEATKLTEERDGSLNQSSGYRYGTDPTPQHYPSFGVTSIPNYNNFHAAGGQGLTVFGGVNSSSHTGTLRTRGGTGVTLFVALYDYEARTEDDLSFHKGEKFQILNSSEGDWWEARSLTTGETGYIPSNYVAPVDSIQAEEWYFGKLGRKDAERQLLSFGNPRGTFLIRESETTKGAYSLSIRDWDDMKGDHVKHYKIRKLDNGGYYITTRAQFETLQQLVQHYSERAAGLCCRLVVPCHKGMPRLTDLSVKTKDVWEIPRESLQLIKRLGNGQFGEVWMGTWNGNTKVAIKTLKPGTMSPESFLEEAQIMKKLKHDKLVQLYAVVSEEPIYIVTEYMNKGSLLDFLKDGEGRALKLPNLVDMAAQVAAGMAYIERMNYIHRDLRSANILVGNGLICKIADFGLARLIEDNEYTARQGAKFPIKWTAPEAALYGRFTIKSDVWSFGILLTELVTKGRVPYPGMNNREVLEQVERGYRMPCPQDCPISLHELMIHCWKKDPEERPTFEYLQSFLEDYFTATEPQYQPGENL

Chain of Vascular endothelial growth factor receptor 3 (Homo sapiens) (P35916 whole entry): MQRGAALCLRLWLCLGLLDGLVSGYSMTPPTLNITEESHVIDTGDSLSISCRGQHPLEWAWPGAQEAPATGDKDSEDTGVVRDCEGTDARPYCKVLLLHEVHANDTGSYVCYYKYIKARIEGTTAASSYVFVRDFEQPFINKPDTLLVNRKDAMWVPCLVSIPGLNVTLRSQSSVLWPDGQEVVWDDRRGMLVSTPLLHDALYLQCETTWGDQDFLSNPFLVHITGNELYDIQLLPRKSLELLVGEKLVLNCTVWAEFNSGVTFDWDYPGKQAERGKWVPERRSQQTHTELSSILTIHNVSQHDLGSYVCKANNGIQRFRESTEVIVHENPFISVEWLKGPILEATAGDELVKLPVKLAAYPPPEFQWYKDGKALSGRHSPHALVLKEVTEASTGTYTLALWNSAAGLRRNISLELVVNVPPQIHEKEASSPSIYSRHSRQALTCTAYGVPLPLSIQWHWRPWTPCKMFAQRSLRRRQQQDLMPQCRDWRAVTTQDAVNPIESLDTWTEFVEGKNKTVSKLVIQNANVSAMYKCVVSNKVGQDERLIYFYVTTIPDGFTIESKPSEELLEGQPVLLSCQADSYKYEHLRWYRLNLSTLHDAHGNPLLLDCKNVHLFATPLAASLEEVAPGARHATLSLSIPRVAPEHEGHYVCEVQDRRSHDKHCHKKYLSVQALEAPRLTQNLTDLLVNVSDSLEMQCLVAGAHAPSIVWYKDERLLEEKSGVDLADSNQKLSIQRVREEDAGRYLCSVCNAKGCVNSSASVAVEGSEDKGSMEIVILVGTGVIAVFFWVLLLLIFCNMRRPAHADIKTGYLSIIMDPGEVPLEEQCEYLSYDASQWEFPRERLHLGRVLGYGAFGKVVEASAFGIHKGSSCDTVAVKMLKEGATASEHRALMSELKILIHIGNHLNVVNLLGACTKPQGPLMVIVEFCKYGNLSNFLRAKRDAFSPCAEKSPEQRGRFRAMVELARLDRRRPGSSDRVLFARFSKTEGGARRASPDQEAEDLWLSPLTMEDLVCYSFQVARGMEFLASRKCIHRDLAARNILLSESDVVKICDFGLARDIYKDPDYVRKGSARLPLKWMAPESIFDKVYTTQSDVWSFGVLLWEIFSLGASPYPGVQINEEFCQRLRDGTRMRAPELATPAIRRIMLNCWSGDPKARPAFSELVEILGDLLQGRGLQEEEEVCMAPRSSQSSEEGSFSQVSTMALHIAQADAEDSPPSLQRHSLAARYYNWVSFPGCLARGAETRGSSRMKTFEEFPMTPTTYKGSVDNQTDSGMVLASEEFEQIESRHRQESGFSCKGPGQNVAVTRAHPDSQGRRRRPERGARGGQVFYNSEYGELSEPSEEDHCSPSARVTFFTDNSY
Chain of Serine/threonine-protein kinase PLK1 (Homo sapiens) (P53350 whole entry): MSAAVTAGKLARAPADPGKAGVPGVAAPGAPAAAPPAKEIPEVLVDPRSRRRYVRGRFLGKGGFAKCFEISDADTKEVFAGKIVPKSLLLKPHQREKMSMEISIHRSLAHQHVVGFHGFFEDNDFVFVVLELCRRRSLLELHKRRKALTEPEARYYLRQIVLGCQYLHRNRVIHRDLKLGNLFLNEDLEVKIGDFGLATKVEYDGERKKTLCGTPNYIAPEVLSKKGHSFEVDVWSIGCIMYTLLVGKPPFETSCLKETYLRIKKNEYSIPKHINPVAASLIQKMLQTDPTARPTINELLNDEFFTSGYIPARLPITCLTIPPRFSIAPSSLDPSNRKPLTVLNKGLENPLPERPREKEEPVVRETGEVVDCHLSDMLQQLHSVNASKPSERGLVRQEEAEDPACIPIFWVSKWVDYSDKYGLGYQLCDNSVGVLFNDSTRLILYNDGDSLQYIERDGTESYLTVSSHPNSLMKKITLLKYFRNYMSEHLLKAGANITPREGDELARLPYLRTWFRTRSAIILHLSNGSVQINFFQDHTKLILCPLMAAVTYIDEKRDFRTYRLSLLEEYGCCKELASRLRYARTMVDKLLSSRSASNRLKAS
Chain of Macrophage colony-stimulating factor 1 receptor (Homo sapiens) (P07333 whole entry): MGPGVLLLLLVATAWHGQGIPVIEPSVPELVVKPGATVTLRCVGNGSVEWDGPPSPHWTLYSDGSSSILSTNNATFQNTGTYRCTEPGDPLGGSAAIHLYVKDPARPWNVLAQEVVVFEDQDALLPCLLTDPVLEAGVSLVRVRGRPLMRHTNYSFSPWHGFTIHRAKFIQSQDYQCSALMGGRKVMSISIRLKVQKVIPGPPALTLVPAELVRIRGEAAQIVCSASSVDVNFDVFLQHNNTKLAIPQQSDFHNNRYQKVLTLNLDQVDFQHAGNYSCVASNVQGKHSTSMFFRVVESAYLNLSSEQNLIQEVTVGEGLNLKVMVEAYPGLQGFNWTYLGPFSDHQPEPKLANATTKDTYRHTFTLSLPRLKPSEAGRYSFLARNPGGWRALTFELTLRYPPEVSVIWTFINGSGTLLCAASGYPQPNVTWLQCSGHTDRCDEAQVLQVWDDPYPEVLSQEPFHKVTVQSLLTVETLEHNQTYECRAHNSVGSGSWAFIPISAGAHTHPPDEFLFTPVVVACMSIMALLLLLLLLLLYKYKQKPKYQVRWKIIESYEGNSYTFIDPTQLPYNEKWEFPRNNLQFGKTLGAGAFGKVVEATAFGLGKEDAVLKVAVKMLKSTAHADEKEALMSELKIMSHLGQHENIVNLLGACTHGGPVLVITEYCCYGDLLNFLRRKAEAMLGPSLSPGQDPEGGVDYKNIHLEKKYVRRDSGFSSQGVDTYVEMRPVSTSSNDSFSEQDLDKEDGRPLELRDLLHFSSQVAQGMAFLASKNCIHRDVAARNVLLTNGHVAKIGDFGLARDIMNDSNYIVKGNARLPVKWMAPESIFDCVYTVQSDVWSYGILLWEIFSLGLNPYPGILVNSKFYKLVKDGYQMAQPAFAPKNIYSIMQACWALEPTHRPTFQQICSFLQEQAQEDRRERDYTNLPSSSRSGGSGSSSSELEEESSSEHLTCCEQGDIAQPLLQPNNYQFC

SMILES | inhibition [1] [%] | inhibition [2] [%] | inhibition [3] [%] | inhibition [4] [%] | inhibition [5] [%] | inhibition [6] [%] | inhibition [7] [%] | inhibition [8] [%] | inhibition [9] [%] | inhibition [10] [%]
COc1ccc(-c2coc3ncnc(N)c23)cc1 | 6.24 | 3.82 | 3.47 | 10.9 | -3.79 | 0.69 | -0.08 | 4.17 | 2.83 | 0.65
CCn1c(-c2nonc2N)nc2c(C#CC(C)(C)O)nc(CN3CCCC3)cc21 | 3.04 | -0.39 | -1.2 | 1.71 | 0.63 | 0.61 | 5.17 | -0.03 | 2.57 | 2.94
COc1cccc(-n2ncc3c(N/N=C/c4cccc(F)c4)ncnc32)c1 | 3.11 | 3.32 | 3.39 | 6.88 | 14.1 | -8.81 | -1.89 | -0.57 | 3.43 | 4.02
CCN1CCC(CC(=O)Nc2n[nH]c3nc(-c4cccs4)c(Br)cc23)CC1 | 0.2 | -3.36 | -3.47 | -6.26 | 10.7 | 1.17 | 2.51 | -2.02 | 0.93 | -0.42
O=C1NC(=O)C(N2CCc3ccccc32)=C1c1ccc(Cl)cc1 | 6.39 | 3.88 | 2.74 | 7.71 | 14.7 | 1.62 | 0.97 | 4.95 | 4.62 | 4.56
CCn1c(-c2nonc2N)nc2ccncc21 | 5.33 | 1.68 | 2.44 | 3.2 | 0.13 | 2.12 | 2.74 | 0.3 | 0 | 2.62
COC(=O)Nc1nc2cc(Oc3cccc(NC(=O)Nc4cc(C(F)(F)F)ccc4F)c3)ccc2[nH]1 | 0.95 | 1.57 | 0.56 | 0.37 | 0.94 | 1.33 | 11.4 | 4.37 | 27.8 | 1.12
Fc1cccc(COc2ccc(Nc3ncnc4sc(-c5cccs5)cc34)cc2Cl)c1 | 2.21 | 1.64 | 2.97 | 2.43 | 4.36 | 3.77 | 3.65 | 0.1 | 11.2 | 1.11
CS(=O)(=O)CCNCc1nc(-c2ccc3ncnc(Nc4ccc(F)c(Cl)c4)c3c2)cs1 | -7.92 | 1.65 | 1.15 | 1.71 | 5.8 | 3.61 | 6.4 | 1.81 | 3.54 | -1.21

— ChEMBL document CHEMBL1961873, “Compounds: GSK PKIS; Assays: Nanosyn kinase panel” (2012)
